# A selection: hits, their analogues and other compounds. The true share with any hit is near 2%.
# Jurkat NFkB inh: inhibitors of the PMA/ionomycin-induced NF-kB reporter in Jurkat cells | PMA/ionomycin-induced NF-kB luciferase reporter, luminescence | inhibition, % at 4 µM | hit rate 0.53% among 330,000 | AID 435003; in the data active means inhibition above about 50%
# Gli-Sufu antag: antagonists of Gli-Sufu signaling | Sufu-KO-LIGHT fibroblasts, Gli luciferase reporter luminescence | inhibition, % at 5 µM | hit rate 0.74% among 340,000;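 active means inhibition above about 55%, limit read from the data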;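 further: 0% = DMSO-treated cells and 100% = wells with medium but no cells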
# 697 NFkB inh: inhibitors of the PMA/ionomycin-induced NF-kB reporter in 697 B cells. 697 B-cell NF-kB luciferase reporter, 16 h. inhibition, % at 4 µM. hit rate 0.33% among 330,000; in the data active means inhibition above about 35%
# GalR3 antag: antagonists of human GalR3. O60755. HEK293 GalR3-CNG cAMP membrane potential fluorescence; galR3 body fused to GalR1 C-terminus. inhibition, % at 3 µM. hit rate 0.44% among 360,000. AID 651719;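 active means inhibition above the screen-wide average plus 3 SD, cut at about 13% in these data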;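 further: forskolin and galanin both at EC90 stimulate the cells; cAMP rise reported by CNG channel membrane potential dye signal; 0% = forskolin plus galanin with DMSO and 100% = forskolin alone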
# Target sequence (O60755 1-299 limits assumed): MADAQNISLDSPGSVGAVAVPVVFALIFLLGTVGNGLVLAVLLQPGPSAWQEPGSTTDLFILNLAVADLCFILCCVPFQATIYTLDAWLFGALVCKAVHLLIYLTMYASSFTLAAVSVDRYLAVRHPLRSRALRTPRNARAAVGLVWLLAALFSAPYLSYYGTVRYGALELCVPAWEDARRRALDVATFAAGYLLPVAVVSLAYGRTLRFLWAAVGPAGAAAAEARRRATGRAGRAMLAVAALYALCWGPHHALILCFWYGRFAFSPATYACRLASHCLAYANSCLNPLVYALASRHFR
# COUP-TFII inh: NR2F2 (human) inhibition, primary screen. P24468. HEK293T NGFI-A luciferase reporter, luminescence. inhibition, % at 8.6 µM. hit rate 0.7% among 370,000;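 active means inhibition above a per-plate cutoff, mean inhibition of test wells between control levels plus 3 SD, cut at about 38% in these data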;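 further: cells cotransfected with COUP-TFII expression vector driving the NGFI-A reporter; 0% = median of COUP-TF2 test wells and 100% = reporter-only cells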
# Target sequence (P24468 whole entry, looked up): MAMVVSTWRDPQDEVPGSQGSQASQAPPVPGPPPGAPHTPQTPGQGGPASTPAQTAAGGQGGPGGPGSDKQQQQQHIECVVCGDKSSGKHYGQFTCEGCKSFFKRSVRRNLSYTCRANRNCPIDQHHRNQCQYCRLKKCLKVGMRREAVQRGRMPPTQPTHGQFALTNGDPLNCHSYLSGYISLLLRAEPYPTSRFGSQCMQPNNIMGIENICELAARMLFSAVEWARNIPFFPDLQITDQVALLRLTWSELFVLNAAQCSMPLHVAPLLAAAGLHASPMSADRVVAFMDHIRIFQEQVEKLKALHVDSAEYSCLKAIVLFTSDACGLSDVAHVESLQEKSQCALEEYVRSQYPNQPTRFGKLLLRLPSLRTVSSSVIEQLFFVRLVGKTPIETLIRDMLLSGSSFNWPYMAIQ
# Jurkat NFkB conf: lowers PMA/ionomycin-induced NF-kB signal in Jurkat cells; hit rate 27% among 2,700; shares compounds with Jurkat NFkB inh; inhibition, % at 4 µM; AID 435020; Jurkat NF-kB luciferase, 16 h;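 active means inhibition reaching about 45% at 4 µM in either replicate, limit read from the data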;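 further: plate controls were PMA/ionomycin stimulated DMSO wells for no effect and unstimulated DMSO wells for full effect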
# * = called active by the depositor; nt = not tested or not shown.
SMILES,Jurkat NFkB inh,Gli-Sufu antag,697 NFkB inh,GalR3 antag,COUP-TFII inh,Jurkat NFkB conf
Cc1cccc(N2CCN(C(=O)c3ccc(CS(=O)(=O)c4ccccc4C)o3)CC2C)c1 (stereo not given),65.1*,17.3,8.9,-2.3,12.3,51.9*
Cc1ccc2c(c1)C=CC(C#N)N2C(=O)c1ccccc1 (stereo not given),55.4*,9.4,-39.9,-9.0,-10.3,43.0
CC(C)[C@H]1/C(=C/C2CC2)N2C(=O)C[C@@H](c3ccccc3)N=C2N1Cc1ccc2c(c1)OCO2,nt,nt,nt,nt,6.9,nt
Cc1ccc(CN(C(=O)Cc2cccs2)C(C(=O)NC2CCCC2)c2ccncc2)cc1 (stereo not given),-7.8,1.5,2.2,-1.2,-8.6,nt
COc1cc(/C=C2\CC(C(C)(C)C)C/C(=C\c3cc(OC)c(OC)c(OC)c3)C2=O)cc(OC)c1OC (stereo not given),90.4*,15.5,-221.8,4.8,-7.2,-14.3
Cc1cccc(-n2ncc3c(NCCCO)ncnc32)c1,-98.1,-72.0,-106.4,-3.7,-56.9,nt
CCN(CC)C(=O)CC[C@@H]1CC[C@]2(CCCN(Cc3ccc(Br)cc3)C2)O1,nt,nt,nt,nt,-3.8,nt
N#CCC(=O)Nc1ccc(C(=O)OCC(=O)C23CC4CC(CC(C4)C2)C3)cc1,0.2,-7.7,11.6,-4.6,-6.0,nt
N#C/C(=N\Nc1cccc(F)c1)C(=N)N1CCCCCC1,-167.7,-86.5,-142.9,-5.5,-50.7,-52.9
O=C(Nc1ccc2c(c1)OCCO2)c1ccc(Cl)c(Cl)c1,-151.3,-79.3,-45.2,-8.5,-25.0,-131.7
COC(=O)C[C@H]1CC[C@@H]2[C@H](COc3ccc(NS(C)(=O)=O)cc3C(=O)N2C)O1,nt,nt,nt,nt,1.3,nt
COC(=O)C[C@H]1CC[C@@H]2[C@H](COc3ccc(NC(=O)c4cccc(F)c4)cc3C(=O)N2C)O1,nt,nt,nt,nt,8.9,nt
COC(=O)C1CN(Cc2cn(CCC3OCCO3)nn2)CCS(=O)(=O)N1Cc1ccccc1 (stereo not given),nt,nt,nt,nt,-9.6,nt
CN(C)c1ccc(C(=O)Nc2nc3c(s2)CCCC3)cc1,-193.8,-118.1,-185.8,5.0,-0.3,-117.1
O=C(Nc1ccc(Oc2ccccc2)nc1)C1CCCCN1Cc1ccco1 (stereo not given),53.1*,42.0,-65.4,-0.8,7.7,5.3
Nc1nc2n[nH]nc2c(=O)[nH]1,64.3*,43.0,-51.7,-5.3,-7.5,74.4*
CN1C2=CC=CC=CC2=[N+](C)C12C([N+](=O)[O-])=CC(=[N+]([O-])[O-])C=C2[N+](=O)[O-] (stereo not given),72.6*,-8.5,-80.0,-3.7,12.9,19.2
CCN(CC)C(=O)CC[C@@H]1CC[C@]2(CCCN(C(=O)C(C)(C)C)C2)O1,nt,nt,nt,nt,-8.9,nt
C=CCN1C/C(=C/c2ccccc2)N2C(=O)CC(c3ccccc3)N=C12 (stereo not given),nt,nt,nt,nt,16.1,nt
C=CCn1c(SCc2cccc(C(F)(F)F)c2)nnc1-c1ccc(OC)cc1,nt,nt,nt,nt,6.4,nt
COC(=O)C1CN(Cc2ccc(F)cc2)CCS(=O)(=O)N1Cc1ccc(C(F)(F)F)cc1 (stereo not given),nt,nt,nt,nt,17.6,nt
CCCc1nc2oc3c(NCC4CCCO4)ncnc3c2c2c1COC(C)(C)C2 (stereo not given),-0.1,0.8,11.1,-4.5,-5.6,nt
CCN(CC)c1ccc(NC(=O)CSc2nc(C3CC3)nc3ccccc23)cc1C,59.0*,-7.6,-16.0,-8.1,-3.5,9.8
COc1ccc(NC(=O)Nc2ccccc2C(=O)N2CCCC2)cc1OC,nt,nt,nt,nt,-12.8,nt
O=C(NC12CC3CC(CC(C3)C1)C2)c1ccc(-c2ccc(Cl)cc2)o1,-152.8,-66.6,-180.2,-1.2,-7.1,-73.0
SMILES,Jurkat NFkB inh,Gli-Sufu antag,697 NFkB inh,GalR3 antag,COUP-TFII inh,Jurkat NFkB conf
COc1ccc(C(=O)C2(C(=O)NC3CCCC3)CC(c3ccccc3C(F)(F)F)=NO2)cc1 (stereo not given),nt,nt,nt,nt,2.6,nt
N#Cc1ccc(/C=C2\CC3(OC(=O)c4ccco4)CCCN2C3)cc1 (stereo not given),nt,nt,nt,nt,-14.4,nt
CN1C(=O)c2cc(NC(=O)Nc3ccccc3)ccc2OC[C@H]2O[C@@H](CC(=O)N[C@H]3CCN(Cc4ccccc4)C3)CC[C@@H]21,nt,nt,nt,nt,14.4,nt
O=C(COC(=O)c1cc(S(=O)(=O)N2CCCC2)ccc1O)Nc1ccc(F)cc1F,70.3*,2.4,18.1,-2.1,-4.4,25.4
COc1ccc(-c2csc3ncn(Cc4ccccc4)c(=O)c23)cc1,-12.1,-1.1,-7.7,3.8,-10.9,nt
CCCCCCCCN1CCS(=O)(=O)N(Cc2ccc(F)cc2)C(C(=O)OC)C1 (stereo not given),nt,nt,nt,nt,12.6,nt
COC(=O)c1cc(-c2ccc(OC)c(OC)c2)c(=O)n2c1CCC2,nt,nt,nt,nt,0.1,nt
O=c1c2ccccc2oc2cc(-c3ccc(CN4CCOCC4)cc3)ccc12,-151.3,-10.1,-223.4,1.8,-48.9,-67.0
CCN1CCN(c2ccc(NC(=O)c3ccc4c(c3)OCCO4)cc2C)CC1,-164.8,-49.8,-76.1,-2.3,-33.7,-40.4
ON=C1CCCCCCCC1,nt,3.8,nt,-2.4,15.3,nt
Cc1nn(-c2nc3ccccc3s2)c(N)c1-c1ccc(Cl)cc1,-60.0,-43.9,-77.3,-3.4,-8.7,nt
O=C1c2cccc(O)c2C(=O)c2c(O)cccc21,8.0,nt,-15.3,nt,nt,nt
COc1cccc(CNc2ncnc3ccc(-c4c(C)noc4C)cc23)c1,9.6,16.8,22.8,-7.2,-49.1,nt
Cn1c(=O)c(C(=O)Nc2ccccc2S(N)(=O)=O)c(O)c2ccccc21,6.8,-19.2,-89.5,-7.6,16.0,nt
Cc1cc(C)cc(NC(=O)c2ccc([N+](=O)[O-])o2)c1,86.9*,22.9,25.2,-5.9,17.0,47.7*
Cc1cc(Cl)ccc1NC(=O)c1ccc2c(c1)OCO2,-81.0,-94.8,-89.5,-8.8,-50.7,nt
CCN(C(=O)[C@@H](C)[C@@H](O)c1ccc(C(C)=O)cc1)c1ccccc1,nt,nt,nt,nt,4.6,nt
COC(=O)Nc1nc2c(s1)CCCC2,-26.4,-12.8,-14.8,-5.1,-11.3,nt
Nc1c(C(=O)Nc2ccc3c(c2)OCCO3)nnn1Cc1ccc(Br)cc1,-200.1,-130.3,-190.2,-3.4,-36.9,-112.4
COc1ccc(N2CCN(S(=O)(=O)c3ccc4c(c3)CC(C)N4C(=O)C3CC3)CC2)cc1 (stereo not given),26.5,-6.7,-34.6,-9.1,12.3,nt
N=c1c(C(=O)NCc2ccc(F)cc2)cc2c(=O)n3ccccc3nc2n1Cc1ccco1,59.4*,24.1,-25.9,-0.4,-6.7,26.1
Cc1cccc(N2CCN(Cc3cn(C)nc3-c3ccccc3F)CC2)n1,54.4*,15.7,-30.4,-6.3,34.9,28.4
COc1ccc(CC2(CO)CCN(Cc3cnn(-c4ccccc4)c3)CC2)cc1,19.9,26.3,17.1,-1.7,-0.5,nt
O=C(N/N=C/c1ccc(Sc2nc3ccccc3s2)c([N+](=O)[O-])c1)c1ccccn1,68.9*,-3.1,6.3,-5.4,5.7,21.2
N/C(=C\C(=O)c1cc(Cl)ccc1O)C(Cl)(Cl)Cl,64.0*,52.9,-98.3,-1.1,-1.8,22.4
O=C(CN1CCN(c2nc(-c3ccccc3)cs2)CC1)Nc1ccc(F)cc1F,nt,nt,nt,nt,21.5,nt
CNC1CCc2cc(OC)c(OC)c(OC)c2-c2ccc(SC)c(=O)cc21 (stereo not given),nt,48.2,nt,-2.9,-54.6,nt

# Compound activity as filed in PubChem.
